Among the data in PubChem BioAssay (Tox21) are Potency values, retold here.

Calls of active or inactive are those of the source. Unless noted, calls follow the shape of the dose curve; as a rule, active = well fitted curve in the direction sought with a large enough effect in the repeat runs; inconclusive = weak or mixed curves; inactive = no such curve, though single readings can be large; an effect the other way counts as inactive or inconclusive.

Assay [1] is described as follows: qHTS assay to identify small molecule antagonists of the thyroid receptor (TR) signaling pathway - cell viability counter screen (AID 743064). Also: nearly all actives have a fitted effect of over 50% in size. Also: potency is read from the fitted curve at half-maximal effect. Summed up: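 Viability of T3-stimulated (1 nM final) GH3.TRE-Luc cells is measured by CellTiter-Fluor fluorescence after 23.5 h compound exposure at 37 °C plus 30 min reagent incubation.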
A short description of assay [2]: qHTS assay to identify small molecule antagonists of the thyroid receptor (TR) signaling pathway (AID 743065). Also: nearly all actives have a fitted effect of over 55% in size. Also: potency is read from the fitted curve at half-maximal effect. In short, it runs like this:
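GH3.TRE-Luc rat pituitary cells (two TREs driving luciferase) were dosed with compound, then stimulated with 1 nM T3 (final) for 23.5 h at 37 C. ONE-Glo luminescence was the read-out, with CellTiter-Fluor fluorescence as the cytotoxicity counter-screen.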
For orientation: qHTS replaces the single test concentration by a dilution series.

Assay [3] concerns thyroid hormone receptor (rat, GH3 cells). The assay can be described thus: qHTS assay to identify small molecule agonists of the thyroid receptor (TR) signaling pathway (AID 743066; calls by dose curve).
In assay [4] the target is Estrogen receptor (Homo sapiens) (UniProt P03372). The assay can be described thus: qHTS assay to identify small molecule antagonists of the estrogen receptor alpha (ER-alpha) signaling pathway (AID 743069; active = well fitted curve in the direction sought with a large enough effect in the signal ratio in the repeat runs, not every such curve was filed as active; inconclusive = weak or mixed curves, or effect the other way; inactive = no such curve, though single readings can be large or run the other way; the % refers to the signal ratio). In short, it runs like this:
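Beta-lactamase FRET fluorescence is read after 2 hr at room temperature with LiveBLAzer B/G substrate. Before that, ER-alpha-bla HEK293 cells sit 4 hr after plating, then receive compound plus 17beta-estradiol and incubate 18 hr at 37C.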

The nature of assay [5]: qHTS assay to identify small molecule antagonists of the estrogen receptor alpha (ER-alpha) signaling pathway - cell viability counter screen (AID 743074; calls by dose curve;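 also: HEK293 cells carrying ER-alpha-UAS-bla reporter stimulated with 17beta-estradiol; nearly all actives have a fitted effect of over 45% in size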).
In assay [6] the target is Estrogen receptor (Homo sapiens) (UniProt P03372). As to the kind of experiment: qHTS assay to identify small molecule agonists of the estrogen receptor alpha (ER-alpha) signaling pathway (AID 743075; calls by dose curve;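 also: HEK293 GripTite cells with ER-alpha and UAS-driven beta-lactamase reporter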; also: potency is read from the fitted curve at half-maximal effect).
Sequence of Estrogen receptor (Homo sapiens) (P03372 whole entry, looked up): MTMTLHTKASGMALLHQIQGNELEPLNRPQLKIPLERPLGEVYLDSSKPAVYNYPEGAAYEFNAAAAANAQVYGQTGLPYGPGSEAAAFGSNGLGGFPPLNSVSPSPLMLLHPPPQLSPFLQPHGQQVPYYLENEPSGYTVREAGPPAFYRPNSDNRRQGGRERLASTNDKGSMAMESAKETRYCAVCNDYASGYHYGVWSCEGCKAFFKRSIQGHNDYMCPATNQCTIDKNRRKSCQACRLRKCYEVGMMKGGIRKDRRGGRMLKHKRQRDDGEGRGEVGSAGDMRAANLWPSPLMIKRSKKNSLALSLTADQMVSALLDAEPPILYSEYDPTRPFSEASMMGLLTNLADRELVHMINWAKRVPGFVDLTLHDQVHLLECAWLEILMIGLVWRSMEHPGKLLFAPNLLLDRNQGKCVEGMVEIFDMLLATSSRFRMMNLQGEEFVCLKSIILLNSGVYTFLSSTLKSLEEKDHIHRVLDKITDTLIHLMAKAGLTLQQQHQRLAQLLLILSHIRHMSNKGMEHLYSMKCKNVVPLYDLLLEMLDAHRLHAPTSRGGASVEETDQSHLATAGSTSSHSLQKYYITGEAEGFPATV
The target is the same in assay [7]. As to the kind of experiment: qHTS assay to identify small molecule agonists of the estrogen receptor alpha (ER-alpha) signaling pathway using the BG1 cell line (AID 743079). Also: nearly all actives have a fitted effect of over 20% in size. Also: potency is read from the fitted curve at half-maximal effect. The settings on record: BG1Luc4E2 cells, ERE-luciferase agonist, 22 h; activation: at 70.3 µM (top of the series).
The nature of assay [8]: qHTS assay to identify small molecule antagonists of the estrogen receptor alpha (ER-alpha) signaling pathway using the BG1 cell line (AID 743080; calls by dose curve;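 also: BG1 cells stimulated with 17beta-estradiol alongside compound; nearly all actives have a fitted effect of over 25% in size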). In short, it runs like this: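 BG1-Luc-4E2 cells (endogenous full-length ER-alpha, stable 4×ERE-luciferase) were starved 5 days in phenol-red-free medium with 10% charcoal-stripped FBS, plated 24 h, then given compound plus 17beta-estradiol for 21.5 h at 37 C; ONE-Glo luminescence read after 30 min.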

The target in another assay is Aromatase (Homo sapiens) (UniProt P11511). The assay can be described thus: qHTS assay to identify aromatase inhibitors (AID 743083). Also: nearly all actives have a fitted effect of over 55% in size. Also: potency is read from the fitted curve at half-maximal effect.
Sequence of Aromatase (Homo sapiens) (P11511 whole entry, looked up): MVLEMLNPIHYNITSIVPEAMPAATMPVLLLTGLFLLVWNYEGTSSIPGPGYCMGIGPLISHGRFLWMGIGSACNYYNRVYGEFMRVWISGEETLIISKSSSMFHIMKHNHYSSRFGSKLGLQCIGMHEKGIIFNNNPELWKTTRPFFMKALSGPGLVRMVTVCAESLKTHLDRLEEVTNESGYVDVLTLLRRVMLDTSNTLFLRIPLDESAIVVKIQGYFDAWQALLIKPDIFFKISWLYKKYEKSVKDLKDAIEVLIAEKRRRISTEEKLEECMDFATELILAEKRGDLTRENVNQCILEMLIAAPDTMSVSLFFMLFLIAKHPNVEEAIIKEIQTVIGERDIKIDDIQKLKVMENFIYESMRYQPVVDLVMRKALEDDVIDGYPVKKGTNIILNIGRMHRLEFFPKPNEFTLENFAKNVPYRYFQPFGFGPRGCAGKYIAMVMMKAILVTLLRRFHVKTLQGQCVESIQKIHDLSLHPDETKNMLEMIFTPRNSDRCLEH
The nature of assay [9]: qHTS assay to identify small molecule antagonists of the estrogen receptor alpha (ER-alpha) signaling pathway using the BG1 cell line - cell viability counter screen (AID 743081).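 Also: compound given together with 17beta-estradiol as the ER stimulus; nearly all actives have a fitted effect of over 45% in size.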 Also: potency is read from the fitted curve at half-maximal effect.

Take `O=P(O)(O)C(O)(Cc1cnc2ccccn12)P(=O)(O)O`: the Potency entry in assay [1], in [2], in assay [3], in [4], in [5] and in [6] was “inactive” in each case. Besides, the Potency result (in assay [7]; in [8]; in the assay with Aromatase (Homo sapiens)) was “inactive” in each case.
For `CC(C)(C)CC(C)(C)c1cc(Cc2cc(C(C)(C)CC(C)(C)C)cc(-n3nc4ccccc4n3)c2O)c(O)c(-n2nc3ccccc3n2)c1`, the Potency entry in assay [1], in [2], in assay [3], in assay [4], in assay [5] and in [6] was “inactive” throughout. For the same compound, the Potency entry (in assay [8]; in assay [9]; with Aromatase (Homo sapiens)) was “inactive” in each case.
Regarding `N[C@H](CC(=O)O)C(=O)O`, the Potency entry in [1], in assay [2], in assay [3], in [5], in assay [6] and in assay [7] was “inactive” in each case. The Potency entry (in assay [8]; in assay [9]; with Aromatase (Homo sapiens)) was “inactive” throughout.
On to `CCc1ccc(S(=O)(=O)O)cc1`, for which the Potency entry in assay [1], in assay [2], in [3], in assay [5], in assay [8] and in [9] was “inactive” in each case. Further, the Potency entry with Aromatase (Homo sapiens) was “inactive”. For the same compound, the Potency was 4.77 µM [inconclusive] (active) in assay [6] and 0.298 µM (active) in assay [7].
As to `CC(=O)OCC(=O)[C@@]12OC3(CCCC3)O[C@@H]1C[C@H]1[C@@H]3CCC4=CC(=O)C=C[C@]4(C)[C@@]3(F)[C@@H](O)C[C@@]12C`, the Potency result in [1], in [2], in [3], in assay [4], in assay [5] and in assay [6] was “inactive” throughout. In addition, in the assay with Aromatase (Homo sapiens), the Potency entry was “inactive”.
As to `Cc1cc(-c2ccc(N=Nc3c(S(=O)(=O)O)cc4cc(S(=O)(=O)O)cc(N)c4c3O)c(C)c2)ccc1N=Nc1c(S(=O)(=O)O)cc2cc(S(=O)(=O)O)cc(N)c2c1O`, the Potency is 23.7 µM (active) in [1], 11.9 µM (active) in [2], 21.1 µM (active) in assay [9] and 11.9 µM (active) with Aromatase (Homo sapiens). The Potency result in assay [3], in [4] and in assay [6] was “inactive” each time.
